Measured values taken from PubChem BioAssay (NCATS).
Records with an inconclusive call do not appear. Entries that show only a call come without a potency. Calls of active or inactive are those of the source. Unless noted, calls come from the whole dose curve.

Key:
[1] = qHTS for Inhibitors of the Functional Ribonucleoprotein Complex (vRNP) of Lassa (LASV) Arenavirus: LASV Primary Screen - GLuc reporter signal (AID 1347082; calls by dose curve; tested in HEK293 reporter line; note: nearly all actives have a fitted effect of over 60% in size; note: potency is the fitted concentration of half-maximal effect)
[2] = qHTS for Inhibitors of the Functional Ribonucleoprotein Complex (vRNP) of Lassa (LASV) Arenavirus: Viability assay - alamar blue signal for LASV Primary Screen (AID 1347083; calls by dose curve; tested in HEK293 reporter line; note: nearly all actives have a fitted effect of over 80% in size; note: potency is the fitted concentration of half-maximal effect)
[3] = qHTS for Inhibitors of the Functional Ribonucleoprotein Complex (vRNP) of Lymphocytic Choriomeningitis Arenaviruses (LCMV): Viability assay - alamar blue signal for LCMV Primary Screen (AID 1347085; calls by dose curve; tested in HEK293 reporter line; note: nearly all actives have a fitted effect of over 80% in size; note: potency is the fitted concentration of half-maximal effect)
[4] = molecular target: Nucleoprotein (Lymphocytic choriomeningitis virus (strain Armstrong)) (UniProt P09992); assay: qHTS for Inhibitors of the Functional Ribonucleoprotein Complex (vRNP) of Lymphocytic Choriomeningitis Arenaviruses (LCMV): LCMV Primary Screen - GLuc reporter signal (AID 1347086); note: series mostly up to about 57 µM; nearly all actives have a fitted effect of over 70% in size
Nucleoprotein (Lymphocytic choriomeningitis virus (strain Armstrong)), sequence (P09992 whole entry, looked up): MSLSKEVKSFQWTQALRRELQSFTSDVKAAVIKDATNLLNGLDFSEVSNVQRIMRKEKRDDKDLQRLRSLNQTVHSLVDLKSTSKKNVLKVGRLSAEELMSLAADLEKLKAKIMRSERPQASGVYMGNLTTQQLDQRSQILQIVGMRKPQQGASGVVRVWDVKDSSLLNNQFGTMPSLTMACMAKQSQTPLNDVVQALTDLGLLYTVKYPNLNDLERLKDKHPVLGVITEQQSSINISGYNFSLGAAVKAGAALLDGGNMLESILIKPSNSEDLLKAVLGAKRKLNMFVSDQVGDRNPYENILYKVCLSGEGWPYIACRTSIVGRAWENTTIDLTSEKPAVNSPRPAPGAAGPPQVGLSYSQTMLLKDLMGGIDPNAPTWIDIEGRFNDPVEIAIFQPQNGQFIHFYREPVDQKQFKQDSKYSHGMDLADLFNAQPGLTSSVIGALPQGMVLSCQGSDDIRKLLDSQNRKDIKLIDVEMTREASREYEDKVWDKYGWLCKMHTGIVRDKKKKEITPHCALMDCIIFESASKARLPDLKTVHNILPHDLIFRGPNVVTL

CC(=O)O[C@H]1C(=O)[C@@]2(C)C([C@H](OC(=O)c3ccccc3)[C@]3(O)C[C@H](O)C(C)=C1C3(C)C)[C@]1(OC(C)=O)CO[C@@H]1C[C@H]2O (stereo not given in full)
Potency [1]: inactive

COC(=O)C1C2CC3c4[nH]c5cc(OC)ccc5c4CCN3CC2CC(O)C1OC (stereo not given)
Potency [1]: inactive
Potency [2]: inactive

Cc1cc(Nc2ncc3c(n2)N(C)C(=O)N(c2cc(NC(=O)c4cccc(C(F)(F)F)c4)ccc2C)C3)n(C)n1
Potency [1]: 3850 nM (active)
Potency [2]: 611 nM (active)
Potency [3]: 1530 nM (active)

CCCCCCC1CCC(=O)O1 (stereo not given)
Potency [1]: inactive
Potency [2]: inactive
Potency [3]: inactive

COc1ccc(C2CC(=O)c3c(O)cc(O)cc3O2)cc1O (stereo not given)
Potency [1]: inactive
Potency [2]: inactive

CC(C=CC(O)=C1C(=O)CNC1=O)=C[C@@H](C)C1OC2(C)OC(C(=O)C3O[C@@]32C)C1C (stereo not given in full)
Potency [1]: inactive
Potency [2]: inactive
Potency [3]: inactive
Potency [4]: inactive

O=C1NC(=O)C(=Cc2ccc3nccc(-c4ccncc4)c3c2)S1
Potency [1]: 432 nM (active)
Potency [2]: 109 nM (active)
Potency [3]: 273 nM (active)

CC(=O)O[C@@]12CO[C@@H]1C[C@H](OC1OCC(O)C(O)C1O)[C@@]1(C)C(=O)[C@H](O)C3=C(C)[C@@H](OC(=O)[C@H](O)[C@@H](NC(=O)c4ccccc4)c4ccccc4)C[C@@](O)([C@@H](OC(=O)c4ccccc4)C12)C3(C)C (stereo not given in full)
Potency [1]: inactive
Potency [2]: 20000 nM (active)
